# From PubChem
# Pf growth 48h: Primary qHTS for delayed death inhibitors of the malarial parasite plastid, 48 hour incubation; P. falciparum luciferase growth in erythrocytes, 48 h; Potency, µM (titrated, usually from 28.7 µM), for inactives: at the highest dose activity change, negative = inhibition, most hits filed as inhibitors; 5.9% of 310,000 active; note: potency is the fitted concentration of half-maximal effect; % is set by controls: 0 for no effect and ±100 for the full control effect
#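 Luciferase-expressing parasites in RBCs, 2% Hct / 0.1% parasitemia final; RPMI 1640 + 0.5% Albumax; 37 C, 5% CO2, one generation; luminescence read-out, lower signal = inhibition.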
# HCMV antiviral: qHTS Assay for inhibitors of the human cytomegalovirus (HCMV); HFF cells, HCMV-luciferase reporter, 72 h; active compounds read low; activity change, negative = inhibition, % at 57.5 µM; 4.5% of 410,000 active; AID 1259415, 2018; in the data active = activity change below about -60%; inconclusive = no clear call, values can overlap the other calls; inactive = above about -39%; note: % is set by controls: 0 for no effect and ±100 for the full control effect
#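 Two compound doses tested in HFFs infected with HCMV-luciferase, MOI 1 PFU/cell, 72 h at 37C. Lysate luminescence read with OneGlo; data normalized against buffer-only and 10uM Salinomycin inhibitor controls.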
# Pf growth 96h: Primary qHTS for delayed death inhibitors of the malarial parasite plastid, 96 hour incubation | 6.9% of 320,000 active | Potency, µM (top dose mostly 28.7 µM), without a hit: at the top dose activity change, negative = inhibition, usual class: inhibitors | P. falciparum luciferase reporter growth, 96 h; note: potency is the fitted concentration of half-maximal effect; % is set by controls: 0 for no effect and ±100 for the full control effect
#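 P. falciparum expressing integrated firefly luciferase, in erythrocytes at 2% hematocrit, 0.05% parasitemia, incubated with compounds 96 h at 37 C, 5% CO2. Growth inhibition read as loss of luminescence; two-generation exposure targets delayed-death apicoplast inhibitors.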
# Shiga toxin inh: A qHTS for Small Molecule Inhibitors of Shiga Toxin; Vero cells, Shiga toxin protein synthesis inhibition reporter; inhibition, % at 38.7 µM; 9.2% of 290,000 active; AID 2315, 2010; in the data active = inhibition mostly above about 28%, no sharp cut-off; inactive = mostly below about 43%; note: 0% is about no effect
# Cycloheximide cs: Cycloheximide Counterscreen for Small Molecule Inhibitors of Shiga Toxin; max response, %; cell reporter, cycloheximide protein synthesis inhibition counterscreen; 12% of 300,000 active; in the data active = max response mostly above about 13%, no sharp cut-off; inactive = mostly below about 14%; note: read at 38.3 µM for the half of the compounds with a filed dose; 0% is about no effect
# HCV inh: qHTS Assay for Inhibitors of Hepatitis C Virus (HCV) | Huh7.5.1 HCVcc-Cre infection, luciferase reporter, 44 h | Potency, µM (top dose mostly 41.8 µM), without a hit: top-dose activity change, negative = inhibition, hits mostly inhibitors | 3.4% of 340,000 active; note: potency is the fitted concentration of half-maximal effect; % is set by controls: 0 for no effect and ±100 for the full control effect
#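 HCVcc-Cre virus at an moi near 0.5 was added right after compound to cells cultured 4 h from seeding (1,000 cells/well). Luciferase activity was determined 44 h later, 15 min after substrate addition at RT.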
# Numbers without * were called inactive; i = inactive; u = inconclusive; x = no result shown; [ ] = dose if it differs, or a comment. An excerpt weighted towards active compounds, which were near 21% of everything screened. Unless noted, calls come from the whole dose curve; as a rule, active = well fitted inhibition curve with a large enough effect; inconclusive = small, poorly fitted or top-dose-only effect, or another doubt; inactive = no such curve, though single readings can be large or run the other way.
SMILES,Pf growth 48h,HCMV antiviral,Pf growth 96h,Shiga toxin inh,Cycloheximide cs,HCV inh
COC(=O)c1ccccc1NC(=O)/C=C/c1ccco1,u,14,-24%,53*,38*,u
Cc1c(C(=O)NCc2ccccn2)sc2nc(-c3ccccc3)cn12,-5%,11,u,20*,29*,u
CCN(CC)C(=O)COc1coc(CN2CCN(c3cccc(Cl)c3)CC2)cc1=O,-12%,3,8.3µM*,-3,-1,11%
Cc1ccc(NC(=S)N2CCCC2)cc1Cl,1%,12,14%,18,16,9%
Cc1ccc(NS(=O)(=O)c2cc(C(=O)NCc3cccnc3)ccc2C)cc1,-20%,-35,8.3µM*,9,-3,x
COc1ccc(C(CNC(=O)c2cccc(NC(=O)c3cccs3)c2)N2CCCC2)cc1 (stereo not drawn),12µM*,-4,5.9µM*,x,x,u
COc1ccc(NC(=O)CCSc2nnnn2C)cc1,100%,-35,u,51,25*,4%
Oc1ccc(Cl)cc1Nc1nc2ccccc2n2cnnc12,x,11,x,x,x,x
O=C(CSc1nnc(-c2ccco2)c(-c2ccco2)n1)Nc1ccccc1,2%,60,1%,27,31*,u
COc1ccc(-n2nc(C(=O)Nc3ccc(OC)c(OC)c3)c3c4ccccc4n(C)c3c2=O)cc1,x,-64*,u,-5,-1,u
N#Cc1ccccc1S(=O)(=O)N1CCN(c2nc(-c3cccnc3)nc3ccccc23)CC1,9.3µM*,-20,4.7µM*,x,x,u
CCOc1ccccc1NC(=O)Cn1c(=O)n(CCC(C)C)c(=O)c2cccnc21,x,21,x,x,x,x
O=C(OCCCOc1ccc(F)cc1)c1ccc(O)cc1O,24%,-20,27%,21,21*,-15%
COc1cc(C(=O)OCC(=O)NCCCc2ccccc2)ccc1OCC(C)C,u,21,5.9µM*,-14,-2,-9%
O=C(Cc1ccc(-c2ccccc2)cc1)NCc1ccccc1,9%,-83*,43%,-16,1,-18%
O=C(Nn1c(C2CC2)nc2ccccc2c1=O)c1ccco1,-14%,14,-12%,15,-1,-3%
CCOc1ccccc1NC(=O)c1cc(S(=O)(=O)NCc2ccco2)ccc1F,-30%,0,51%,35*,42*,3%
Cc1cccc2sc(N(Cc3cccnc3)C(=O)c3cccs3)nc12,x,-9,x,x,x,x
N#C/C(=C\c1ccc(Sc2ccc(Cl)cc2)o1)c1nc2ccccc2[nH]1,0.19µM*,-68*,-12%,4,6,u
CC(C)C[C@H](NC(=O)c1[nH]cnc1C(=O)Nc1ccc(CNC(=O)OC(C)(C)C)cc1)C(=O)OC(C)(C)C,8.3µM*,39,6.6µM*,-5,-1,u
Cc1ccc(NC(=S)N2CCC(c3ccccc3)C2)c(Cl)c1 (stereo not drawn),i,13,6%,72*,19,3%
O=C1NC(=O)/C(=C/c2cccc([N+](=O)[O-])c2)N1,u,27,u,-10,-5,-2%
CCc1ccccc1NC(=O)CN(c1ccccc1OC)S(=O)(=O)c1ccc(C)cc1,x,-8,x,x,x,x
COc1ccc(C2C3=C(CC(C)(C)CC3=O)Oc3ncn(CCO)c(=N)c32)cc1OC (stereo not drawn),x,-30,230%,-16,-3,8%
CCOC(=O)c1ccccc1NC(=O)C1CSC2(C)CCC(=O)N12 (stereo not drawn),-28%,0,-6%,-3,-2,-13%
SMILES,Pf growth 48h,HCMV antiviral,Pf growth 96h,Shiga toxin inh,Cycloheximide cs,HCV inh
COc1cc2c(cc1OC)C(C(=O)Nc1cc(OC)c(OC)c(OC)c1)C(c1cccnc1)N(C)C2=O (stereo not drawn),u,-5,u,25,-1,7%
O=C(Nc1ccc2c(c1)nc1n2CCOC1)c1ccccc1,86%,90,62%[5.75 µM],94*,31*,1%
C=CCN(Cc1cc(OC)ccc1OC)C(=O)c1cc2ccc(OC)cc2[nH]1,u,-19,u,21,5,u
O=C(CNC(=O)OCc1ccccc1)NC1CCCCCCC1,7%,2,19%,20,2,18%
COc1ccc(CNC(=O)C/C(C)=N/NC(=O)C23CC4CC(CC(C4)C2)C3)cc1,-10%,15,47%,53*,29*,12%
NC(=O)c1ccc(CN2CCc3ccccc3C2)cc1,0%,54,-26%,-10,-3,3%
COc1ccc2[nH]cc(C(=O)CN3CC(C)CC(C)C3)c2c1 (stereo not drawn),-6%,56,19%,7,-3,-11%
Cc1c(Cl)c([N+](=O)[O-])nn1CCCC(=O)Nc1cccc(Cl)c1,27%,-13,0%,11,4,-3%
